Screens deposited in PubChem BioAssay by National Center for Advancing Translational Sciences (NCATS).
JMJD2A Tudor: JMJD2A Tudor domain (human) inhibition; O75164; AlphaScreen JMJD2A-Tudor / H3K4me3 peptide binding; AID 504339; Potency, µM (highest dose often 114 µM), hits mostly inhibitors; 390,000 tested, 4.4% active; also: nearly all actives have a fitted effect of over 50% in size
BAZ2B block: inhibitors of human BAZ2B bromodomain | AlphaScreen BAZ2B-H3K14Ac peptide displacement | Potency, µM (doses to about 114 µM), actives largely listed as inhibitors | 360,000 tested, 4.4% active | AID 504333; also: nearly all actives have a fitted effect of over 60% in size
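Multi-concentration screen (max 110 uM) measuring displacement of acetylated histone H3 peptide from BAZ2B by AlphaScreen, using 50 nM protein, 50 nM peptide and 10 ug/mL streptavidin donor plus Ni-chelate acceptor beads.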
Sfp inh: Sfp phosphopantetheinyl transferase inhibition; Q9F4F7; Biochemical Sfp PPTase activity, qHTS; Potency, µM, actives largely listed as inhibitors; 310,000 tested, 3.5% active;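 also: the enzyme is Sfp with the accession as filed and its product quenches rhodamine fluorescence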
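Fluorescence-quenching assay: 15 nM Sfp-PPTase preincubated 15 min at room temperature with compound, then 5 uM rhodamine-CoA and 12.5 uM BHQ-2-labelled YbbR peptide added. Fluorescence (ex 525/em 598 nm) read at start and after 30 min; difference gives rate.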
L3MBTL1 block: blocks human L3MBTL1 | 230,000 tested, 0.66% active | AID 485360 | AlphaScreen L3MBTL1–H3K9me1 peptide binding | Potency, µM (doses to about 57.1 µM), usual class: inhibitors | Q9Y468; also: nearly all actives have a fitted effect of over 60% in size
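L3MBTL1 (50 nM) pre-complexed 30 min with biotinylated H3(1-15)K9me1 peptide (75 nM), then compounds added for 30 min at room temperature; AlphaScreen streptavidin donor/nickel chelate acceptor beads (10 ug/mL final) read after 30 min dark incubation.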
HP1b chromo inh: HP1-beta chromodomain-methylated histone interaction inhibition | P83916 | AlphaScreen HP1-beta / biotin-H3K9me3 peptide binding | Potency, µM (doses to about 114 µM), usual class: inhibitors | 390,000 tested, 0.56% active | AID 540317; also: nearly all actives have a fitted effect of over 70% in size
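HP1-beta protein (50 nM final) preincubated 30 min at room temperature with biotinylated H3(1-18)K9me3 peptide (50 nM) in PBS pH 7.4, 0.01% Tween-20, then compound added for 30 min. AlphaScreen streptavidin donor/nickel chelate acceptor beads (10 ug/mL final), 30 min dark, luminescence read.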
G9a block: inhibitors of human histone lysine methyltransferase G9a | Q96KQ7 | G9a H3K9 monomethylation, AlphaScreen, 2 h | Potency, µM (highest dose often 102 µM), most hits filed as inhibitors | 350,000 tested, 8.8% active; also: nearly all actives have a fitted effect of over 75% in size
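Quantitative HTS format: methyltransferase activity on a biotin-tagged H3K9 peptide is measured by AlphaScreen, using a rabbit anti-monomethyl-H3K9 antibody with streptavidin donor and anti-IgG acceptor beads. Final levels are 20 nM enzyme, 500 nM peptide, 20 uM SAM; 2 h RT.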
Numbers stand for hits; n = inactive; u = inconclusive; x = no result shown; ! = not active in a repeat; [ ] = another dose, or the depositor's remark. An excerpt weighted towards active compounds, which were near 12% of everything screened. Calls follow the shape of the dose curve; as a rule, active = well fitted curve in the direction sought with a large enough effect; inconclusive = small, poorly fitted or top-dose-only effect, or another doubt; inactive = no such curve, though single readings can be large; an effect the other way counts as inactive or inconclusive.

SMILES | JMJD2A Tudor | BAZ2B block | Sfp inh | L3MBTL1 block | HP1b chromo inh | G9a block
COC(=O)CC1C(=O)NCCN1C(=O)c1cc(OC)c(OC)cc1OC (stereo unspecified) | n | n | n | x | n | n
O=C(O)CCCC(=O)Nc1nc2n(n1)C(c1ccc(F)cc1)CC(c1ccc(Cl)cc1)N2 (stereo unspecified) | u | 50µM | n | x | n | n[12.7 µM]
O=C(NCCc1c[nH]c2ccccc12)c1ccccc1 | n | n | n | n | n | n
COc1ccc(C(=O)CSc2ccc(-c3ccc(C)cc3)nn2)cc1 | n | n | n | n | n | u
COc1ccc2cc(CNc3ccc(C)cc3)c(=O)n(CC(=O)Nc3ccc(OC)c(Cl)c3)c2c1 | n | n | x | x | n | n
CCOC(=O)N1CC=C2C(C#N)=C(N)C(C#N)(C#N)[C@H](c3cccs3)C2C1 (stereo partly specified) | n | n | n | n | n | n
CN(C)S(=O)(=O)N1CCC(Oc2cccc(C(=O)N3CCCCCCC3)c2)CC1 | n | n | n | x | n | x
CC(C)NC(=O)C1COc2ccccc2O1 (stereo unspecified) | n | n | n | n | n | u
O=C1c2ccccc2NC(c2ccc(Br)o2)N1O (stereo unspecified) | 79.4µM | n | x | n | n | n[2.33 µM]
CCn1nnc(NC(=O)c2cccnc2)n1 | n | n | n | n | n | 40µM
Cc1ccc2cccc(OCC(=O)NCc3ccco3)c2n1 | n | n | 28µM | n | n | n
COC(=O)C1=C(O)/C(=C\c2ccc(CNC(=O)C(=O)Nc3ccc(C)c(C)c3)o2)N=C1C | n | n | u | x | n | 50.1µM
COc1ccc(C(=O)CSc2ncn[nH]2)cc1OC | 39.8µM | n | n | n | n | u
CC(=O)N(Cc1ccco1)c1nc(C(=O)Nc2ccc(Cl)cc2)c(C)s1 | n | n | 20µM | n | u | u
O=C(CSc1nncc(=O)[nH]1)NCc1ccccc1 | 40µM | u | n | n | n | 56µM
C=CCn1c(SCCC)nc2ccccc2c1=O | n | x | x | x | n | x
CCN1CCN(c2ncnc3c2cnn3-c2ccc(F)cc2)CC1 | n | n | x | x | n | n
CN1CCN(C(=S)Nc2ccccc2Cl)CC1 | n | n | n | x | n | n
CCN(CC)c1ccc(S(=O)(=O)N2CCOCC2)cc1NC(=O)C1CC1 | n | n | x | n | n | n[2.33 µM]
CC(NCc1ccc([N+](=O)[O-])cc1)C1COc2ccccc2O1 (stereo unspecified) | 7.9µM | 50µM | n | x | u | u
CCN1C(=O)C2(C(C(=O)c3ccc(C)o3)=C(O)C(=O)N2CCCN2CCOCC2)c2ccccc21 (stereo unspecified) | n | n | 2.5µM | x | n | u
Nc1cc(S(=O)(=O)N2CCN(S(=O)(=O)c3ccc4c(c3)OCCO4)CC2)ccn1 | n | x | x | x | x | x
Cc1ncc(CN2CCCC(C(=O)Nc3ccc(-c4cscn4)cc3)C2)cn1 (stereo unspecified) | n | n | n | x | n | x
Clc1ccc(-c2ccc(C=Nc3ccc(N4CCOCC4)cc3)o2)c(Cl)c1 | u | n | n | n | n | 35µM
CC(C)ON(C(C(=O)NO)C(C)C)S(=O)(=O)c1ccc(-c2ccccc2)cc1 (stereo unspecified) | x | x | n | x | x | x
SMILES | JMJD2A Tudor | BAZ2B block | Sfp inh | L3MBTL1 block | HP1b chromo inh | G9a block
CCCn1c(SCC(=O)NC2CCCCC2)nnc1-c1ccccn1 | n | u | n | n | n | n
NNc1ncnc2scc(-c3ccc(Cl)cc3)c12 | n | 71µM | n | n | n | n
CCCOc1ccc(/C(O)=C2\C(=O)C(=O)N(CCCN(C)C)C23C(=O)N(C)c2ccccc23)cc1 (stereo unspecified) | x | n | n | n | x | 44.7µM
O=C(CNS(=O)(=O)c1ccccc1)N1CCc2ccccc2C1 | n | n | n | n | n | x
O=C(Nc1ccc(N2CCCC2)c(Cl)c1)c1cccc(-c2cc3ccccc3oc2=O)c1 | n | n | n | 28.2µM | n | 44.7µM
CC1(C)CN(c2ccccc2)N(C(=O)c2ccc(C#N)cc2)C1=O | n | n | n | n | n | n
CC(C)Oc1ccc(OCCNC2CCCC2)cc1 | 3.55µM | u | 50.1µM | x | u | u
Cc1cccc(OCC(=O)N/N=C\c2cc3c(cc2[N+](=O)[O-])OCO3)c1C | n | n | 25µM | x | n | n
Cc1ccc(S(=O)(=O)NCC(=O)NCC(=O)OCc2c(F)cccc2Cl)cc1 | n | n | u | n | n | 8.91µM
Cc1ccc(NC(=O)c2ccc3c(c2)CCN3S(C)(=O)=O)cc1C | 16µM | n | n | n | n | n
CCOc1ccc(CCNC(=O)c2cc3c(=O)oc4ccc(C)cc4c3s2)cc1OCC | u | n | x | x | n | n
Cc1ccc(Nc2nc(C(=O)NCCCN3CCOCC3)cs2)cc1 | u | n | n | n | n | 89.1µM
COc1cc(CNCc2ccccn2)ccc1OCC(=O)NC1CCCCC1 | u | 56µM | u | u | n | u
Cc1ccc2c(CC(=O)NCCc3ccc(S(N)(=O)=O)cc3)coc2c1 | 44.7µM | n | n | x | n | n[12.7 µM]
COc1ccc2nc(NC(=S)N(C)C)sc2c1 | 25µM | u | u | x | u | 1.4µM
CCOc1cc(/C=C2\SC(=S)N(NS(=O)(=O)c3ccc(C)cc3)C2=O)ccc1O | u | x | x | x | n | x
CC(=O)Nc1ccc(NS(=O)(=O)c2ccccc2)cc1 | n | n | n | x | n | n
CC(C)(C)c1ccc(C(=O)N2CCN(Cc3cc(=O)n4nc(-c5ccccc5F)sc4n3)CC2)cc1 | n | n | x | x | n | n
O=C1NN=COc2ccccc21 | n | 56.2µM | u | n | n | n[12.7 µM]
Cc1cc2nc(/N=C(\N)NC(=O)N3c4ccccc4Sc4ccccc43)nc(C)c2cc1C | n | n | n | n | n | 50µM
CCOC(=O)C1C(=O)NC(SCC(=O)Nc2nccs2)=C(C#N)C1c1ccccc1OCC (stereo unspecified) | 56.2µM | n | 14.1µM | n | u | 1.58µM
COc1ccc(-c2cc(OC(=O)c3ccc(Cl)cc3)c3c(C)oc(C)c3c(=O)c2)cc1 | u | 40µM | x | x | n | u
OCC(O)C(O)C(O)C(O)C(O)CO (stereo unspecified) | x | x | n | x | x | x
CCNC(=O)CC1SC(=Nc2cccc3ccccc23)N(C)C1=O (stereo unspecified) | n | n | n | n | n | 50µM
CCC(C)Sc1cccc(-c2nc3cnccn3c2NC2CCCCC2)c1 (stereo unspecified) | n | x | x | n | n | x
CCCSCCCNC(=O)c1ccc2nc(Cc3ccccc3)oc2c1 | n | n | x | x | n | n
CCCc1nc2c(sc3nc4c(cc32)COC(C)(C)C4)c(=O)o1 | n | u | n | n | n | 22.4µM
COc1ccc(-c2noc(CCC(=O)NCc3cccnc3)n2)cc1 | n | n | n | n | n | n
C=CCn1c(C)csc1=Nc1ccc(C(=O)O)cc1 | n | x | n | n | n | u
Cc1ccc(CNC(=O)C2CCC(CNS(=O)(=O)c3ccc4c(c3)CCCC(=O)N4)CC2)cc1 (stereo unspecified) | n | n | x | x | n | n
